Shown are actives, neighbours in structure and some others; about 0.85% of the full set was active somewhere.
RECQ1 helicase = inhibitors of human RECQ1 DNA helicase. P46063. RECQ1 DNA unwinding, red fluorescence kinetic read. Potency, µM (top dose mostly 57.3 µM), usual class: inhibitors. actives 0.54% (n = 240,000). AID 2549; further: nearly all actives have a fitted effect of over 30% in size
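RECQ1T1 50 nM; forked duplex (20 bp + 30-nt ss tails) 200 nM, ATP 2 mM final; pH 8.0, 2 mM MgCl2, 2.5 ug/ml poly(dI-dC); 15 min compound preincubation; discontinuous kinetic read over 2 h at RT.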
APEX1 inh = blocks human APE1 abasic DNA cleavage; recombinant APE1, TAMRA/BHQ-2 abasic DNA cleavage fluorescence; Potency, µM (doses to about 65.8 µM), usual class: inhibitors; actives 0.35% (n = 350,000); further: nearly all actives have a fitted effect of over 55% in size
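Step 1: APE1 (0.75 nM) with compound, 15 min RT. Step 2: add 50 nM fluorophore/quencher THF duplex. Step 3: three fluorescence reads 60 s apart (525/598 nm); read 3 minus read 1 = reaction progress.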
TDP1 inh = TDP1 (human) enzyme inhibition. Q9NUW8. recombinant TDP1, AlphaScreen DNA substrate cleavage. Potency, µM (highest dose often 130 µM), hits mostly inhibitors. actives 0.28% (n = 350,000). AID 485290; further: nearly all actives have a fitted effect of over 40% in size
Target sequence (Q9NUW8 whole entry, looked up): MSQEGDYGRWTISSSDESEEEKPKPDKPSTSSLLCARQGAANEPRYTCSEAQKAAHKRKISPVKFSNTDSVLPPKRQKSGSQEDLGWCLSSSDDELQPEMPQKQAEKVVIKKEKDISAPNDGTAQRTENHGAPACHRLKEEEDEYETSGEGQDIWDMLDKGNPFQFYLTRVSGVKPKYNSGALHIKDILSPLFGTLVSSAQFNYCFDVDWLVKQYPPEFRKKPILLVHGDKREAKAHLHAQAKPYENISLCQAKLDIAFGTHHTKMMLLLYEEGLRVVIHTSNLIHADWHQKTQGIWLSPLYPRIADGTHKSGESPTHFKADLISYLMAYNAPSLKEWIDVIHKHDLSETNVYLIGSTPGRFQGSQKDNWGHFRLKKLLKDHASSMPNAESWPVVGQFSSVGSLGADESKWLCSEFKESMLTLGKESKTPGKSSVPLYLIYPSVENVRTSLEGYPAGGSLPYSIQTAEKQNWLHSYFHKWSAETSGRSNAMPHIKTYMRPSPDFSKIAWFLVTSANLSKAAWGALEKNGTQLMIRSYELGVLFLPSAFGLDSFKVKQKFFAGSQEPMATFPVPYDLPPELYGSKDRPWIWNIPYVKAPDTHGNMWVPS
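Recombinant human Tdp1 (E. coli-expressed, 1 nM final) preincubated with compounds 15 min at room temperature, then 5'-biotin/3'-phosphotyrosine-FITC DNA substrate (15 nM final) added for 5 min. AlphaScreen beads (10 ug/ml final) added 10 min; cleavage lowers signal.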
GLS inhibitor = glutaminase GLS (human) inhibition; actives 0.21% (n = 410,000); O94925; Potency, µM (top dose mostly 45.5 µM), hits mostly inhibitors; GLS enzymatic activity, qHTS titration
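Assay buffer: 45 mM KH2PO4 pH 8.2, 0.02% Tween-20. hKGA acts on L-glutamine (1 mM solution added); product glutamate is reported by an oxidase/peroxidase Amplex Red coupling, with fluorescence taken at baseline and 30 min.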
PGK inhibitor = T. brucei PGK inhibition. PGK/GAPDH coupled, Kinase-Glo luminescence, 60 min. AID 602233. actives 0.043% (n = 380,000). P07378. Potency, µM (doses to about 57.5 µM), actives largely listed as inhibitors; further: nearly all actives have a fitted effect of over 60% in size
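Luminescent ATP detection (Kinase-Glo Plus) follows a 60-minute room-temperature incubation, with wells lacking PGK as controls. Buffer: 100 mM TEA (pH 7.6), 5 mM MgCl2, 0.01% Tween-20. Coupling enzyme GAPDH (100 nM final) supplies unstable 1,3-BPG in-well.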
BLM helicase inh = Bloom syndrome helicase (human) inhibition; P54132; recombinant BLM DNA unwinding, fluorescence dequenching; actives 0.2% (n = 350,000); AID 2528; Potency, µM (series often up to 56.1 µM), most hits filed as inhibitors; further: nearly all actives have a fitted effect of over 35% in size
Numbers stand for hits; - = inactive; ? = inconclusive; . = no result shown; ! = repeats disagree. The call rests on the fitted dose curve; in most records, active means well fitted curve in the direction sought with a large enough effect; inconclusive means small, poorly fitted or top-dose-only effect, or another doubt; inactive means no such curve, though single readings can be large; an effect the other way counts as inactive or inconclusive.

SMILES | RECQ1 helicase | APEX1 inh | TDP1 inh | GLS inhibitor | PGK inhibitor | BLM helicase inh
COc1ccc(C(C#N)N2CCC(c3ccccc3)=N2)cc1OC (configuration not stated) | - | - | - | - | - | -
Oc1cc2c(cc1O)C(c1ccccc1)CNCC2 (configuration not stated) | - | - | - | ? | - | -
C[C@H]1O[C@H](O[C@H]2[C@H](O)[C@@H](O)[C@@H](O[C@H]3[C@H](O)[C@@H](O)[C@H](O)O[C@@H]3CO)O[C@@H]2CO)[C@H](O)[C@@H](O)[C@@H]1N[C@H]1C=C(CO)[C@@H](O)[C@H](O)[C@H]1O | . | - | . | . | . | .
Cc1ccc(C(=O)Nc2ccc(C(=O)OCc3cc(=O)n4ccsc4n3)cc2)cc1 | . | - | 22µM | - | - | -
Nc1ccc(N)c(Cl)c1 | 22µM | ? | - | . | . | .
O=C(O)c1ccccc1OS(=O)(=O)O | - | ? | - | . | . | -
O=[S+]1([O-])N=C(Oc2cccnc2)c2ccccc21 | . | . | - | . | . | .
CN(C)c1cccc(S(=O)(=O)N2CCN(S(=O)(=O)c3ccc4c(c3)OCCO4)CC2)c1 | . | . | - | . | . | .
COc1cc(C2C(C#N)=C(N)OC3=C2C(=O)CC(C)(C)C3)c([N+](=O)[O-])cc1OC (configuration not stated) | - | - | - | - | - | -
CC1=CCC(C(=O)O)C(C(=O)NC2CCCCC2)C1 (configuration not stated) | . | - | 31.6µM | - | ? | -
CC1=CCC(C(C)(C)O)CC1 (configuration not stated) | . | . | - | - | . | -
CCC[C@@H]1C[C@@H](C(=O)N[C@@H]([C@H]2O[C@H](SC)[C@H](O)[C@@H](O)[C@H]2O)[C@H](C)Cl)N(C)C1 | . | - | . | . | . | .
COc1cc(Cl)c(C)cc1NC(=O)CSCC#N | - | - | - | - | - | -
Clc1ccc(CNc2ccccc2NCc2ccc(Cl)nc2)cn1 | - | - | - | 12.6µM | - | -
O=C1CNC(=O)/C1=C\c1ccc(O)cc1 | - | - | - | - | - | -
O=C(O)CN(CC(=O)O)CC1=CC2C(=CC1=O)Oc1cc(O)c(CN(CC(=O)O)CC(=O)O)cc1C21OC(=O)c2ccccc21 (configuration not stated) | . | 13µM | . | . | . | .
CCC1(c2ccccc2)NC(=O)NC1=O (configuration not stated) | - | - | - | . | . | -
CC1CCCN(c2ccc(N)cc2C(N)=O)C1 (configuration not stated) | - | - | - | 7.08µM | - | -
C=C(C)C(=O)Nc1cccc(C2=NOC3(C2)C[C@@H](C(N)=O)N(C(=O)/C=C/C=C/C)C3)c1 (some centres not stated) | ? | ? | 35.5µM | 11.2µM | ? | -
N=C1C(c2nc3ccccc3c(=O)[nH]2)=C(O)CN1CCO | - | - | - | - | - | -
Oc1c(Br)cc(/C=N/n2c(-c3ccccc3)n[nH]c2=S)c(Br)c1O | . | 0.423µM | ? | . | . | 0.794µM
C(=N\Nc1nc2ccccc2[nH]1)/c1c[nH]c2ccccc12 | - | - | - | 12.6µM | - | -
O=C1C=C(O)CC(c2ccco2)C1 (configuration not stated) | ? | 3.2µM | . | ? | ? | -
O=C(O)C1(C(=O)O)CCCC1 | . | . | . | - | - | .
O=C(O)CC/C=C\CC[C@@H]1[C@@H](N2CCCCC2)[C@@H](O)C[C@@H]1OCc1ccc(-c2ccccc2)cc1 | . | . | . | - | . | -
SMILES | RECQ1 helicase | APEX1 inh | TDP1 inh | GLS inhibitor | PGK inhibitor | BLM helicase inh
COc1ccc(/C=C2\C(=O)NC(=S)N2C(=O)c2ccc(C)cc2)cc1 | - | - | ? | - | ? | 25.1µM
NC(=O)C1CCN(c2nc(-c3cccc4sc5ccccc5c34)cs2)CC1 | . | - | . | . | . | .
Cn1c(/C=C/c2ccccc2[N+](=O)[O-])nc2ccccc2c1=O | . | - | 5.01µM | - | - | -
COCCN(C(=O)COC(=O)Cc1coc2cc3c(cc12)CCC3)c1c(N)n(Cc2ccccc2)c(=O)[nH]c1=O | . | 9.5µM | 13µM | - | - | .
O=c1cc(-c2ccccc2Cl)oc2c([N+](=O)[O-])ccc(O)c12 | - | - | - | . | . | -
O=C(O)CCC(=O)NNc1nc2ccccc2nc1-c1ccccc1 | - | - | - | 11µM | - | -
CCc1ccc(NCc2cc3cc4c(cc3n(CC(=O)Nc3cccc(OC)c3)c2=O)OCO4)cc1 | . | . | - | 10µM | - | -
O=C(Nc1ccccc1F)c1ccc(O)c2ncccc12 | . | - | . | . | . | .
O=P1(O)Oc2c(c(-c3ccccc3)cc3ccc4ccccc4c23)-c2c(-c3ccccc3)cc3ccc4ccccc4c3c2O1 | - | - | - | . | . | -
